Whole data set: some 18,000 sequences, median “log2 normalized intensity” near 0.39, cut for the highest 2% near 6.6. What follows is part of a selection rich in the highest values, with near analogues and random picks from the rest.

The assay deals with T1, HNF4alpha2 (COS-7 nuclear extract) (Homo sapiens, UniProt P41235 1-474).
T1 sequence: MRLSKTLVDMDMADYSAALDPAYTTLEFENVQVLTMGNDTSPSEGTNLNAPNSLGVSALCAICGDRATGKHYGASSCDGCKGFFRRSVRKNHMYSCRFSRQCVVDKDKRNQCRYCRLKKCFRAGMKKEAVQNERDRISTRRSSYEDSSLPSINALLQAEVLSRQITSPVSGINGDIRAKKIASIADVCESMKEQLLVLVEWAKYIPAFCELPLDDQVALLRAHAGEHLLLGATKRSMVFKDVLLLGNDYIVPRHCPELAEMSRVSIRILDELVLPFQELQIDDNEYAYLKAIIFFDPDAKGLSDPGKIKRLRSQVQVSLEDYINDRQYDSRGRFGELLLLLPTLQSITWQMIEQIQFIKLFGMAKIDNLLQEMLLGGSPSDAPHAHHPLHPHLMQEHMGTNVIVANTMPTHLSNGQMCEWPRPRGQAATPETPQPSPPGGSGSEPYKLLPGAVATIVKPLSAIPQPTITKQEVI
As to the kind of experiment: protein-binding microarray; COS-7 nuclear extract on double-stranded Agilent 4x180k PBM; binding buffer, salt, pH and temperature not given in the material; high values mean tight binding. Conditions: chain copies: 2; label: 3' end of strand 1 on the slide; dsDNA, one strand shown. In short, it runs like this:
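Binding signal is the background-corrected, normalized gProcessedSignal calculated by Agilent software. It was measured by applying nuclear extracts of COS-7 cells transiently transfected with a human HNF4α isoform expression vector to a custom Agilent SurePrint G3 4x180k array of ~44,000 double-stranded ~60-nt test sequences in quadruplicate, then imaging bound HNF4α on an Agilent G2565CA scanner at 2-µm resolution.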
Take “GGTGAGGGTGAGGGTGAGGGTTAGGGGTTAGCCTAGGGAGATTAGAGTATCGGTCGA”: the binding signal was -0.0851 log2 normalized intensity.

As to “ACTTTGAGGTGTTCTCTGGGGTTAGCCAAAGCCTAGGGAGATTAGAGTATCGGTCGA”, the binding signal was determined as 1.59 log2 normalized intensity.

Consider “GCCACCCATCAGTGGACTTTGACCTTGTTTGCCTAGGGAGATTAGAGTATCGGTCGA”, for which the binding signal was determined as 10.6 log2 normalized intensity.

With “GCCAGCCAGGGCCACCCATCAGTGGACTTTGCCTAGGGAGATTAGAGTATCGGTCGA”, the binding signal is 6.63 log2 normalized intensity.

“GCCAACAACTAGGGCAAAGGTTAGCTTGGAGCCTAGGGAGATTAGAGTATCGGTCGA”: the binding signal worked out at 4.27 log2 normalized intensity.

With “GGCGCCGCTCTGAGTGACCTTTCACCCGCGGCCTAGGGAGATTAGAGTATCGGTCGA”, the binding signal is 6.81 log2 normalized intensity.

In the case of “CGGTGAGGGATTGTTTAGGTACAAAGTCCAGCCTAGGGAGATTAGAGTATCGGTCGA”, the binding signal turned out to be 8.35 log2 normalized intensity.

For the sequence “ACAGCTAGTCTAGACTTTGCTTTCTTGGAGGCCTAGGGAGATTAGAGTATCGGTCGA”, the binding signal was found to be 1.24 log2 normalized intensity.

Consider “ATTCATTCCCTAAGATTCTGGTCAAAGGTCGCCTAGGGAGATTAGAGTATCGGTCGA”, for which the binding signal was found to be 7.3 log2 normalized intensity.

Turning to “TTTCTTAATTGCCCTTTGCCCTTTGCCCAAGCCTAGGGAGATTAGAGTATCGGTCGA”, the binding signal was found to be 8.01 log2 normalized intensity.

“ACTGAATGTGACCTTTTGGACCACAGAGTGGCCTAGGGAGATTAGAGTATCGGTCGA”: the binding signal turned out to be 5.39 log2 normalized intensity.

In the case of “ACTTTGACCTTGTTTTCAATGACTACCTGTGCCTAGGGAGATTAGAGTATCGGTCGA”, the binding signal was 1.84 log2 normalized intensity.

Regarding “CTCTGCAGAGGCTTCCTCTTTGGTGCAAAGGCCTAGGGAGATTAGAGTATCGGTCGA”, the binding signal came to -0.855 log2 normalized intensity.

Take “CTGTGCTTTGTTTACTTAACCTTTGATCATGCCTAGGGAGATTAGAGTATCGGTCGA”: the binding signal is 7.05 log2 normalized intensity.

For the sequence “TCTGGTGCCAAGGAGCCTCTGCAACCTTTGGCCTAGGGAGATTAGAGTATCGGTCGA”, the binding signal came to 2.46 log2 normalized intensity.

For “AGGTGACCTTTGCTCCGGTTCCCAATAAGTGCCTAGGGAGATTAGAGTATCGGTCGA”, the binding signal was determined as 5.06 log2 normalized intensity.

For “TGAGCAGGCAGTGTCACAGAAATCATGTAGGCCTAGGGAGATTAGAGTATCGGTCGA”, the binding signal is 0.722 log2 normalized intensity.

“CCTTTGGACTGTGACCCCACCTCTCAGACAGCCTAGGGAGATTAGAGTATCGGTCGA”: the binding signal is 4.83 log2 normalized intensity.

“TTGCCCCTTTGACCCTCGGGCCTCCCTAGAGCCTAGGGAGATTAGAGTATCGGTCGA”: the binding signal stood at 3.97 log2 normalized intensity.

Regarding “TATTCAAACAGAGGACAGTTGTGTTTGTTGGCCTAGGGAGATTAGAGTATCGGTCGA”, the binding signal came to 1.96 log2 normalized intensity.

In the case of “TCACAAAGGGCTGAGGTTAAAGTCCACATTGCCTAGGGAGATTAGAGTATCGGTCGA”, the binding signal was 7.04 log2 normalized intensity.

“GACCTTGTTTTCAATGACTACCTGTTACCCGCCTAGGGAGATTAGAGTATCGGTCGA”: the binding signal was 1.45 log2 normalized intensity.

As to “TTACATGCCTTATCTGGTTCAAAGGTCATTGCCTAGGGAGATTAGAGTATCGGTCGA”, the binding signal stood at 7.65 log2 normalized intensity.

As for “TTAACAAGCATTTTGTTCCCATTGATCATTGCCTAGGGAGATTAGAGTATCGGTCGA”, the binding signal was 1.23 log2 normalized intensity.

Consider “TCTGAAGATAAATGCCTTAGCTGTGACCATGCCTAGGGAGATTAGAGTATCGGTCGA”, for which the binding signal was found to be 0.619 log2 normalized intensity.

Take “GTGATGACCCCATACTTCAGCAATTTCTTAGCCTAGGGAGATTAGAGTATCGGTCGA”: the binding signal was determined as 1.12 log2 normalized intensity.

Turning to “GAAACCCTAAACCTGCAAACCTTTGACCTTGCCTAGGGAGATTAGAGTATCGGTCGA”, the binding signal was determined as 5.31 log2 normalized intensity.

For the sequence “CTTCAAAGGAGTGGAGGAAGGAAGAAGTGTGCCTAGGGAGATTAGAGTATCGGTCGA”, the binding signal is 0.537 log2 normalized intensity.

For “AGGAATGAGACATGAATCCATCCCACCTCAGCCTAGGGAGATTAGAGTATCGGTCGA”, the binding signal was found to be -0.775 log2 normalized intensity.

For “TTTGCCATTTGGAGAGAGTTTGGCCCCAGTGCCTAGGGAGATTAGAGTATCGGTCGA”, the binding signal turned out to be 2.44 log2 normalized intensity.

Source of the values: paper PMC10726135, “HNF4α isoforms regulate the circadian balance between carbohydrate and lipid metabolism in the liver”.
